# MEKK2wt PB1 HTS: modulators of MEK5 binding to wildtype MEKK2, primary screen, biochemical, multiplex bead flow cytometry, Alexa488-MEK5 | 1.1% of 290,000 active | Mitogen-activated protein kinase kinase kinase 2 (Homo sapiens), Q9Y2U5 | binding response (% of control), % at 10 µM | Alexa488-MEK5 binding to MEKK2 WT; actives lie on both sides; in the data active means binding response below about 67% or above about 130%
# MEKK3 PB1 HTS: modulators of MEKK3-MEK5 PB1 binding, primary screen, biochemical, wildtype MEKK3, multiplex bead flow cytometry, Alexa488-MEK5; bead-based flow cytometry, Alexa488-MEK5 binding to MEKK3; actives lie on both sides; 0 = blocked by unlabeled MEK5, 100 = vehicle; binding response (% of control), % at 10 µM; 1.4% of 290,000 active;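 active means binding response more than 3 SD above or below the average of its plate-row segment, actives on both sides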;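 further: Alexa488 bead fluorescence after subtracting the streptavidin-only scavenger bead signal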
# Target sequence (Q99759 whole entry, looked up): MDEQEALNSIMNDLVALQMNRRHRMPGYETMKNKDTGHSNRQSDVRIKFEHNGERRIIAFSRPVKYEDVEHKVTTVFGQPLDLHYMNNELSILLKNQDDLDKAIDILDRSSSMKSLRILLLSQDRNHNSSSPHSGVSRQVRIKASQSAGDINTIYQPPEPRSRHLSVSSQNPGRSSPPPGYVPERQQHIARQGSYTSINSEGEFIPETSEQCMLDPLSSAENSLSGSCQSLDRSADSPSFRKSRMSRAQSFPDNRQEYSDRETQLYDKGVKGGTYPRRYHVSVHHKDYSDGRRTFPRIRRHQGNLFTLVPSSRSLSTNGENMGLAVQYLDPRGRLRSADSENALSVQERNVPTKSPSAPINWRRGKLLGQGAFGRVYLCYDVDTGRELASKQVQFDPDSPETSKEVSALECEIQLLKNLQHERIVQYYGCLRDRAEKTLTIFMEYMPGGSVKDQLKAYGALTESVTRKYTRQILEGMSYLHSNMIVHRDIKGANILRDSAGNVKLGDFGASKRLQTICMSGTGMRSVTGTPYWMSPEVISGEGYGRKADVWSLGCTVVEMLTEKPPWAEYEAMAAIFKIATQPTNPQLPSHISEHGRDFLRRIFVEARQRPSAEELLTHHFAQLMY
# MEKK2mut PB1 HTS: MEK5 binding signal on mutant MEKK2 PB1, primary screen, biochemical, multiplex bead flow cytometry, Alexa488-MEK5. Alexa488-MEK5 binding to MEKK2 mutant. percent response, % at 10 µM. 0.35% of 290,000 active. AID 1530, 2009; in the data active means percent response above about 24%, passing the limit was not always enough
# PREPL inhibitor: PREPL enzyme inhibitors, primary screen, biochemical, fluorescence polarization | recombinant PREPL, fluorescence polarization activity-based probe | inhibition, % at 5.96 µM | 0.68% of 320,000 active | AID 2751, 2010; in the data active means inhibition above about 43%;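 further: 0% = enzyme with DMSO and 100% = wells lacking enzyme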
# ATG4B inh: ATG4B protease inhibitors, primary screen, biochemical, fluorescence, uHTS; inhibition, % at 8.33 µM; 0.51% of 340,000 active; Cysteine protease ATG4B (Homo sapiens), Q9Y4P1; ATG4B cleavage of LC3-PLA2, NBD-HPC fluorescence, 1 h; AID 504462, 2011; in the data active means inhibition above about 40%
# UBC13 polyUb: UBC13 polyubiquitin chain formation inhibitors, primary screen, biochemical, TR-FRET, uHTS. inhibition, % at 20 µM. 0.47% of 330,000 active. AID 485273, 2010; in the data active means inhibition above about 45%, passing the limit was not always enough
# MEKK2wt confirm: modulators of MEK5 binding to wildtype MEKK2, confirmation, biochemical, single concentration, multiplex bead flow cytometry; Alexa488-MEK5 binding to MEKK2 WT; actives lie on both sides; AID 1892, 2009; binding response (% of control), % at 10 µM; shares compounds with MEKK3 PB1 HTS; 2.4% of 5,900 active; in the data active means binding response below about 16% or above about 210%; inactive means in between
# MEKK2mut-MEK5: mutant MEKK2 PB1-MEK5 binding signal retest – biochemical, single concentration, multiplex bead flow cytometry, confirmation. shares compounds with MEKK3 PB1 HTS. Alexa488-MEK5 binding to MEKK2 mutant. percent response, % at 10 µM. 2% of 5,900 active. AID 1893, 2009; in the data active means percent response mostly above about 71%, no sharp cut-off; inactive means mostly below about 38%;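 further: higher means compound restores mutant binding toward wildtype level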
# MEKK3-MEK5 inh: MEKK3 wild-type PB1 binding to MEK5, inhibitors, confirmation, biochemical, bead multiplex flow cytometry, single concentration, wildtype; binding response (% of control), % at 10 µM; shares compounds with MEKK3 PB1 HTS; Alexa488-MEK5 binding to MEKK3; stronger effect = lower value; 1.8% of 5,900 active;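 active means binding response below 72% of control, or above a set upper limit, though filed actives all read lower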;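 further: 100% = DMSO only wells and 0% = binding blocked by excess unlabeled MEK5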
# * hit, by the source's call; . = no result shown; [ ] = another dose, or the depositor's remark. Only some compounds are listed: those with a hit (about 3.1% of all), similar ones and a draw of the others.
SMILES,MEKK2wt PB1 HTS,MEKK3 PB1 HTS,MEKK2mut PB1 HTS,PREPL inhibitor,ATG4B inh,UBC13 polyUb,MEKK2wt confirm,MEKK2mut-MEK5,MEKK3-MEK5 inh
CCc1cccc(CC)c1NC(=O)COC(=O)c1ccc(F)c(S(=O)(=O)N(CC)CC)c1,109,135*,1,-7,2,1,102,9,97
O=C(Nc1ccc(C(=O)N2CCN(c3ccccc3)CC2)cc1)C1=CSCCO1,100,102,1,9,5,4,.,.,.
CS(=O)(=O)N1N=C(c2ccc(Br)cc2)CC1c1ccc2c(c1)OCO2 (stereo not given),14*,94,83*,-37,1,14,103,-2,96
Cc1cc2ccccc2n1CCNC(=O)c1ccc(S(=O)(=O)N2CCCCC2)cc1,79,82*[inhibitor],-7,2,-14,-3,80,-3,89
C=CCc1ccccc1OCC(=O)N/N=C/c1ccc(OC(C)=O)cc1OC(C)=O,94,96,-3,0,31,-2,.,.,.
O=C(CCS(=O)(=O)c1cccs1)N1CCN(c2ccc(F)cc2)CC1,118,122*,7,-6,-15,4,69,-21,71*
CCN(CC)C(=O)[C@H]1C[C@H](CC(=O)NCCc2ccccn2)C(=O)N2CCc3c([nH]c4cc(CCC(=O)N(C)C)ccc34)[C@]12C,.,.,.,.,-6,.,.,.,.
O=C1NC2(C=Cc3c(ccc4ccccc34)O2)Oc2ccccc21 (stereo not given),2.0*[inhibitor],2.0*[inhibitor],-17,-3,-14,19,91,-2,96
Cc1cc([N+](=O)[O-])nn1CCCC(=O)Nc1ccc2c(c1)OCO2,103,99,2,13,0,-3,.,.,.
CC1(C)CC(=O)C2=C(C1)NC(Nc1nc3ccccc3o1)=NC21CCCC1,101,100,0,5,-2,6,.,.,.
CCOC(=O)C1=C(C)Nc2ccccc2N=C1NC(=O)c1cccc(S(=O)(=O)N(C)C)c1,3.0*[inhibitor],3.0*[inhibitor],-24,-1,-7,-9,103,1,103
CCOc1ccc(CCNC(=O)COC(=O)Cn2cnc3ccccc3c2=O)cc1OCC,91,84,-6,7,0,-16,.,.,.
COC(=O)CSc1nc(-c2ccc(F)cc2)cc(C(F)(F)F)n1,102,93,4,-6,-2,6,.,.,.
COc1cc(/C=N/NC(=O)/C(=C\c2ccc3c(c2)OCO3)NC(=O)c2ccccc2)ccc1O,103,142*,1,10,24,-31,104,5,107
Cc1ccccc1NC(=O)c1nc2nccc(C)n2n1,91,69*[inhibitor],-3,14,.,-9,110,-2,102
O=C(CCN1C(=O)/C(=C/c2ccc(F)cc2)SC1=S)N[C@@H](CO)Cc1ccccc1,102,103,2,9,0,-24,.,.,.
O=C(NC1CCCCC1)C1CCCN(S(=O)(=O)c2cccc3cccnc23)C1 (stereo not given),115,129*,27,17,-11,-14,106,6,104
COc1ccc(Cn2c(-c3ccco3)nc3c(c(=O)c4ccccc4n3C)c2=O)cc1,108,136*,28,-5,3,10,101,6,106
